# Compound activity as filed in PubChem BioAssay.
# An excerpt weighted towards active compounds, which were near 1.4% of everything screened.
# KCNH2 3.1 inh = qHTS for Inhibitors of KCHN2 3.1: Mutant qHTS. Potassium voltage-gated channel subfamily H member 2, brain isoform KCNH2 3.1 (human). U2OS KCNH2 3.1, thallium flux FluxOr; stronger effect = lower value. activity change, % (tested at about 1.8 µM). 340,000 compounds, 0.95% hits. AID 720553, 2013;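 active = maximum activity change below -70%; inconclusive = maximum activity change from -70% to -50%; inactive = maximum activity change above -50%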;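 note: thallium influx rate constant from kinetic fluorescence after stimulation buffer; % is set by controls: 0 for no effect and ±100 for the full control effect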
#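 Normalized rate constant (relative to positive and negative DMSO controls) derived from a 2 min kinetic fluorescence read after stimulation; U2OS cells expressing the 3.1 isoform via virus at 1.77 x 10^8 /mL.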
# RXFP1 ag = qHTS Assay for Agonists of the Relaxin Receptor RXFP1; 370,000 compounds, 0.3% hits; HEK293T-RXFP1 cAMP TR-FRET, 30 min; response scale: percent of porcine relaxin response, buffer zero; Relaxin receptor 1 (Homo sapiens), Q9HBX9; AID 2676, 2010; Potency, µM (titrated, usually from 57.5 µM), for the others: at the highest dose activation, most hits filed as activators; note: potency is the fitted concentration of half-maximal effect; % is set by controls: 0 for no effect and ±100 for the full control effect; nearly all actives have a fitted effect of over 60% in size
# Target sequence (Q9HBX9 whole entry, looked up): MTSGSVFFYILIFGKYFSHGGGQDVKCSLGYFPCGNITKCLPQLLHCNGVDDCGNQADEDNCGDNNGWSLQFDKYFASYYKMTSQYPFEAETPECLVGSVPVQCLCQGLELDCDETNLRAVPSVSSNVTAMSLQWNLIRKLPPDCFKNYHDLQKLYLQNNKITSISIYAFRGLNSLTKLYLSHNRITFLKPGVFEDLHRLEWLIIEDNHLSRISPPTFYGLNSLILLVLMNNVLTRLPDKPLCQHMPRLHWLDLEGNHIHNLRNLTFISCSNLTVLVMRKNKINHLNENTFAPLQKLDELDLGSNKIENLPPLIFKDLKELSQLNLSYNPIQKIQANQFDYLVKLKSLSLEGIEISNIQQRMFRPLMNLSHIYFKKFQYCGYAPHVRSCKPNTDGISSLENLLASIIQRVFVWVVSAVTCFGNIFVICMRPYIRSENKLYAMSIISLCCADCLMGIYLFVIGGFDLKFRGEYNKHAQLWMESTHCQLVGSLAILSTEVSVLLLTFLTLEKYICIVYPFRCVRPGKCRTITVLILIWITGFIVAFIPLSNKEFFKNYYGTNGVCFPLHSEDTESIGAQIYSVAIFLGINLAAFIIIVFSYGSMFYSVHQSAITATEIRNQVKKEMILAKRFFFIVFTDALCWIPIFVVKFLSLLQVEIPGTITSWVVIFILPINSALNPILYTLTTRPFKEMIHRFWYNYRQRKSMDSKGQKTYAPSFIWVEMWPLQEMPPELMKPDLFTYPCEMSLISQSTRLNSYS
#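 HEK293T cells stably expressing RXFP1 were pretreated with the PDE4 inhibitor Ro 20174, exposed to compounds for 30 min at 37C, lysed, and cAMP was read by TR-FRET. Data normalized to buffer (basal) and 29 nM porcine relaxin (100%).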
# Glioma ERSR ind = qHTS for Inducers of the Endoplasmic Reticulum Stress Response (ERSR) in Human Glioma: qHTS. U87-MG GRP78 promoter luciferase reporter, 16 h. Potency, µM, inactives show at the top dose activation, usual class: activators. 420,000 compounds, 0.02% hits; note: potency is the fitted concentration of half-maximal effect; series mostly up to about 76 µM; % of control where 0% means no effect; nearly all actives have a fitted effect of over 35% in size
#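 Stably transfected U87-MG human glioma cells carrying a GRP78-based luminescent sensor were seeded at 1000 cells/well, pin-dosed with compounds and incubated 16 h. Luciferase reagent was then added, and end-point luminescence was read after 10 min at room temperature.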
# PTHR1 agonist = qHTS for PTHR1 Agonists: Primary Screen | Potency, µM (titrated, usually from 115 µM), for the others: at the highest dose activation, actives largely listed as activators | 410,000 compounds, 0.075% hits | Parathyroid hormone/parathyroid hormone-related peptide receptor (Homo sapiens), Q03431 | HEK293 GP2 PTHR1 cells, GloSensor cAMP luminescence, 1 h; note: potency is the fitted concentration of half-maximal effect; nearly all actives have a fitted effect of over 55% in size
#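 HEK-293-derived GP2 cells expressing PTHR1 and a GloSensor cAMP reporter, 3,000/well, plated overnight, given luciferin plus IBMX (each 0.5 mM as added) for 1 h at 37 °C, then compound for 1 h at 37 °C. Luminescence was read after 15 min at room temperature.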
# hERG WT inh = qHTS for Inhibitors of KCHN2 3.1: Wildtype qHTS. Voltage-gated inwardly rectifying potassium channel KCNH2 (Homo sapiens), Q12809. U2OS, BacMam KCNH2, thallium flux FluxOr; stronger effect = lower value. activity change, % at 1.84 µM. 340,000 compounds, 0.37% hits;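 active = maximum activity change below -70%; inconclusive = maximum activity change between -70% and -50%; inactive = maximum activity change above -50%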; note: % is set by controls: 0 for no effect and ±100 for the full control effect
#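 U2OS cells were transduced with wild-type KCNH2 virus (2.03 x 10^8 / mL) for 4 h at room temperature, then cultured overnight at 37 C. Thallium flux was read with FluxOr dye. Rate constants were normalized to DMSO controls.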
# RXFP1 antagonist = qHTS Assay for Antagonists of the Relaxin Receptor RXFP1 | Relaxin receptor 1 (Homo sapiens), Q9HBX9 | HEK293-RXFP1, relaxin-stimulated cAMP HTRF, 30 min; stronger effect = lower value | activity change, negative = inhibition, % at 57.5 µM | 350,000 compounds, 0.59% hits;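 active = activity change of -60% or lower, but not beyond a set lower limit; inconclusive = change between -60% and -40%, or beyond the set limit; inactive = change above -40%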; note: % is set by controls: 0 for no effect and ±100 for the full control effect
# The depositor's hits bear a star; i = inactive; u = inconclusive; x = no result given; [ ] = dose if it differs, or a comment. Unless noted, calls come from the whole dose curve; as a rule, active = well fitted curve in the direction sought with a large enough effect; inconclusive = small, poorly fitted or top-dose-only effect, or another doubt; inactive = no such curve, though single readings can be large; an effect the other way counts as inactive or inconclusive.
SMILES,KCNH2 3.1 inh,RXFP1 ag,Glioma ERSR ind,PTHR1 agonist,hERG WT inh,RXFP1 antagonist
CCCCCCSc1nnc2[nH]c(=O)cc(N)n12,16,0%,-4%,1%,13,14
Cc1cccc(OCCc2c(C)[nH]c(=S)[nH]c2=O)c1,5,3%,-3%,-6%,10,-118*
CSc1ccc(CN2CCC2(C)C(=O)Nc2ccc3c(c2)OCO3)cc1 (stereo unspecified),x,x,2%,i,x,x
OC(CNCc1ccccn1)c1ccccc1 (stereo unspecified),12,-1%,-3%,i,2,15
O=C(Cc1c(C(=O)O)[nH]c2ccccc12)Nc1cccc(C(F)(F)F)c1,x,-2%,-1%,-53%,x,-4
C[C@@H]1CN([C@H](C)CO)C(=O)c2cccc(NC(=O)c3ccncc3)c2O[C@@H]1CN(C)Cc1ccc(C(=O)O)cc1,-85*,x,-3%,-23%,-6,x
On1onc2c3cc(-c4ccccc4)nc3ccc21,-27,1%,1%,-27%,7,-33
Cc1nc2c(C)cccn2c1C(=O)c1ccccc1,-84*,0%,-2%,-22%,-5,x
CCOC(=O)c1csc(NC(=O)CSc2nnnn2-c2ccc3c(c2)OCCO3)n1,-16,-1%,1%,-100%[57.5 µM],-118*,-17
CC(CCN1CCC(n2nccc2NC(=O)c2ccccc2Cl)CC1)c1ccccc1 (stereo unspecified),-99*,3%,4%,i,u,-4
CCn1c(=O)c2sccc2n2c(CCCC(=O)Nc3ccc(Oc4ccccc4)cc3)nnc12,x,3%,-5%,-44%,x,-3
Cc1ccc(S(=O)(=O)N(C)C)cc1NC(=S)NC12CC3CC(CC(C3)C1)C2,6,1%,-5%,-9%,5,-16
Cc1ccc(O)c(-c2n[nH]c3c2C(c2ccc(F)cc2)N(Cc2ccco2)C3=O)c1 (stereo unspecified),x,-1%,-10%,-59%,x,-64*
COc1ccccc1Nc1ncccc1[N+](=O)[O-],12,1%,-4%,i,3,5
CCOC(=O)C1CCN(C(=O)c2ccc3c(=O)n4nc(Nc5cc(C)ccc5C)sc4nc3c2)CC1,0,6%,-16%,u,13,-18
O=C(CSc1nnnn1-c1ccccc1)CSc1nnnn1-c1ccccc1,-9,2%,-3%,12%[57.5 µM],22,-1
CCOC(=O)Cn1c(=O)oc2cc(S(=O)(=O)N3CCN(c4ccccc4OC)CC3)ccc21,x,2%,7%,-24%,x,-65*
CN(C)C1=NCCN1CCC1CCCC1,-109*,-1%,-4%,i,9,x
COc1ccc2nc(NC(=O)c3nc(S(=O)(=O)Cc4ccccc4F)ncc3Cl)sc2c1,x,-1%,-9%,-59%,x,-83*
O=C(NCCn1cc(SCc2ccc(C(F)(F)F)cc2)c2ccccc21)c1cccs1,x,-1%,0%,-38%,x,x
COc1ccc(C2C(C(=O)c3cccs3)=C(O)C(=O)N2c2cccc(C)n2)cc1 (stereo unspecified),-1,u,-6%,-18%,-4,7
CC(Oc1ccccc1)C(=O)Nc1nnc2n1CCS2 (stereo unspecified),x,1%,-3%,32µM*,x,8
Cn1nc(C(F)(F)F)c(-c2ccc(Br)cc2)c1NC(=O)Nc1ccc(F)cc1F,-24,5%,0%,-33%,5,-61*
COc1ccc([C@H]2CC(=O)C=C(c3cccc(Br)c3)C2)cc1,-11,1%,1%,-26%,-12,x
O=[N+]([O-])c1ccc(Cl)c2c1C1C=CCC1C(c1ccccn1)N2 (stereo unspecified),-18,-2%,-3%,-20%,-7,-118*
SMILES,KCNH2 3.1 inh,RXFP1 ag,Glioma ERSR ind,PTHR1 agonist,hERG WT inh,RXFP1 antagonist
Cc1ccc(CNC(=O)c2cc3c(s2)-c2ccc(Cl)cc2SC3)cc1,x,5%,1%,-4%,x,-6
CCN(CC)S(=O)(=O)c1ccc(N2CCOCC2)c(NS(=O)(=O)c2ccc(C)cc2)c1,20,0%,-2%,-14%,1,8
COc1ccc2c(c1OC)CN(C)CCc1cc3c(cc1C(=O)C2)OCO3,-84*,0%,0%,-4%,-48,-24
COc1cccc(CN(C)C(=O)c2cccc(S(=O)(=O)N3CCN(c4ccccc4)CC3)c2)c1OC,-6,x,-5%,-43%,8,8
CCn1c(SCC(=O)Nc2sc(C)c(C)c2C#N)nnc1C(C)C,14,-1%,0%,i,-6,-3
CCN(CC(=O)Nc1c(F)cccc1F)C(=O)c1cccc(S(=O)(=O)NCc2ccccc2)c1,5,0%,-4%,-22%,-219*,-9
Clc1ncccc1-c1nnn(-c2ccccc2Br)n1,13,-2%,2%,-28%,1,x
O=C(CSc1nc2ccccc2c(=O)n1Cc1ccco1)N1CCN(c2ccccc2)CC1,-107*,-1%,-5%,-2%[57.5 µM],-104*,8
CC(=O)c1cn(N(C)c2ncc(C(F)(F)F)cc2Cl)c(=O)[nH]c1=O,4,-1%,-4%,-41%,3,0
CCOc1ccccc1CNC(=O)c1nn(C)c2c1CS(=O)(=O)c1ccccc1-2,3,1%,-7%,-13%,-1,-16
O=C(NCCc1csc(-c2cccc(F)c2)n1)c1cccs1,x,0%,-3%,0%,x,1
CCOC(=O)N1CCN(Cc2nc(N)nc(Nc3ccc(OC)cc3)n2)CC1,-32,2%,1%,-16%,10,11
O=C(Nc1ccc(OCC(=O)N2CCOCC2)cc1)Nc1cccc(Cl)c1,-82*,0%,0%,-24%,14,-12
CCCCn1c(SCC(=O)c2ccc(OCC)cc2)nc2cc(S(N)(=O)=O)ccc21,-3,30%,-4%,-29%,-1,-19
CC(C)(C)c1ccc(/C([O-])=C(/C(=S)NCc2ccco2)[n+]2ccccc2)cc1,x,25µM*,x,x,x,x
CSc1ccc(CN2CCC(C(=O)NCc3ccc(C)cc3)CC2)cc1,-93*,-1%,0%,-3%,x,-5
Cc1cccc(N=C2NC(=O)/C(=C/c3cccn3C)S2)c1C,1,0%,-2%,i,6,-26
CCc1ccc(NC(=O)CSC2=Nc3ccccc3C3=NC(CC(=O)NC4CCCCC4)C(=O)N23)cc1 (stereo unspecified),x,1%,-6%,18%,x,-70*
